Data published in PubChem BioAssay (NCI).
Compounds without any hit were thinned out: in the full panel of roughly 83,000, 20% have a hit.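 Method: cells in 96-well plates; compound added at one concentration; 48 h incubation; percent growth measured; values under 10 scored active.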 Activity calls are given as the source filed them.

System: HL-60(TB) leukemia
Assay: NCI-60 one-dose screen, 48 h (100 = growth as untreated, 0 = no growth, -100 = all killed)
Settings: 10 µM unless noted

Row | SMILES | growth
1 | Cc1c(CC(=O)OCCO)cc(-c2ccc(Cl)cc2)n1-c1ccccc1 | 95.7% (inactive)
2 | CCN(CC)CCOC(=O)Nc1c(C(C)C)cccc1C(C)C | 101% (inactive)
3 | CCN(C(=O)c1cc2ccccc2[nH]1)[C@H]1CCC[C@@H](NCc2ccc(OC)cc2)C1 | 117% (inactive)
4 | Fc1ccc2nc3c(cc2c1)CSc1nnc(-c2ccc[nH]c2=S)n1N3 | 106% (inactive)
5 | COc1cc(/C=C2\C=C(c3ccccc3)N(CCc3ccccc3)C2=O)cc(OC)c1OC | 80.3% (inactive)
6 | COc1ccc(-c2csc(NC(=O)CSc3nc(C)cc(=O)[nH]3)n2)cc1 | 106% (inactive)
7 | Cc1nnc2c(Cc3ccccc3)nc3ccccc3n12 | 95.7% (inactive)
8 | CC(=O)CS(C)(=O)=O | 100% (inactive)
9 | COc1cc(C=Nc2oc(-c3ccccc3)c(-c3ccccc3)c2C#N)cc(CN2CCCCC2)c1O | 92.5% (inactive)
10 | COc1ccc(OC)c2ncccc12 | 98.9% (inactive)
11 | COc1cc(-c2cc(/C=C/C(C)=O)[nH]n2)cc(OC)c1OC | 66.7% (inactive)
12 | O=C(NC1CCNCC1)c1[nH]ncc1NC(=O)c1c(Cl)cccc1Cl | -31.8% (active)
13 | Cc1nc2cnc(N)c(C#Cc3cncc(C(=O)Nc4ccc(CN5CCN(C)CC5)c(C(F)(F)F)c4)c3)c2nc1C | -16.4% (active)
14 | NC(=S)NN=C1CCCCC1 | 74.1% (inactive)
15 | COc1ccccc1/C=C1\Oc2cc(OCCN3CCCC3)ccc2C1=O | 97.1% (inactive)
16 | Fc1ccc(-c2nnc(-c3c(-c4ccc(F)cc4)nc4ccccn34)o2)cc1 | 103% (inactive)
